# The list is not random: actives were taken first. Their share in the collection is about 4%.
# MazF activator = increases E. coli MazEF RNase cleavage of RNA | actives 0.32% (n = 350,000) | activation, % at 20 µM | FAM/BHQ RNA-DNA oligo cleavage fluorescence, 5 h; in the data active = activation above about 50%
# Target sequence (P0AE70 whole entry, looked up): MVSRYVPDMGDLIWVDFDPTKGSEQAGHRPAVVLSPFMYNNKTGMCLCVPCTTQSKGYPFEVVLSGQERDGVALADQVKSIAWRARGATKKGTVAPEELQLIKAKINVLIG
# Mtb bLac sens = beta-lactam sensitization of Mtb H37Rv. M. tuberculosis H37Rv growth with meropenem, percent inhibition. AID 434955. inhibition, % at 25 µM. actives 0.27% (n = 330,000); call rule not given here;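 also: growth measured after seven days incubation then overnight dye step; 0% = bacteria only wells and 100% = bacteria with antibiotic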
# Mtb FBA inh = inhibits M. tuberculosis FBA enzyme; P9WQA3; purified M. tuberculosis FBA, fluorescence read-out; inhibition, % at 1 µM; actives 2.3% (n = 360,000); AID 588726;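 also: 0% = vehicle and 100% = reference inhibitor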
# Target sequence (P9WQA3 whole entry, looked up): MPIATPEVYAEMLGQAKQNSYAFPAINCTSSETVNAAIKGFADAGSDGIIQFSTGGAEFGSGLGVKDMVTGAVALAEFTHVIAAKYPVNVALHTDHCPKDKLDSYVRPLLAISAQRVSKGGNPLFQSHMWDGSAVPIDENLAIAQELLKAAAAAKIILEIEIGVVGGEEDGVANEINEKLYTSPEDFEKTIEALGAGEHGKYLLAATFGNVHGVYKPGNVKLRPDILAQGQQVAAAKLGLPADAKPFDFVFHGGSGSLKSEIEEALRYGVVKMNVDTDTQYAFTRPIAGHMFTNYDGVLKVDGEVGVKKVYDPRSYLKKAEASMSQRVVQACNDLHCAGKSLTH
# GDH-TPI counter-1 = GDH-TPI coupled enzyme inhibition counter-screen; actives 1.2% (n = 360,000); GDH-TPI coupled enzyme counterscreen, NADH absorbance; AID 588335; inhibition, % at 4.8 µM; in the data active = inhibition above about 30%;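 also: 0% = DMSO wells and 100% = wells lacking the enzyme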
# CCHF vOTU inh = CCHFV vOTU protease inhibition | Pep-AMC fluorescence | inhibition, % at 11.5 µM | actives 0.55% (n = 370,000) | AID 651958; in the data active = inhibition above about 30%; also: 0% = vehicle wells with enzyme and 100% = no enzyme wells
# Mtb FBA confirm = confirmation of M. tuberculosis fructose-bisphosphate aldolase inhibitors; shares compounds with Mtb FBA inh; purified M. tuberculosis FBA, fluorescence read-out; inhibition, % at 1 µM; actives 78% (n = 5,600); AID 651616;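 also: 0% = vehicle wells and 100% = reference inhibitor wells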
# GDH-TPI counter-2 = inhibits GDH-TPI coupling enzymes, flagging Mtb FBA hits; shares compounds with Mtb FBA inh; GDH-TPI coupled enzyme counterscreen, fluorescence; inhibition, % at 1 µM; actives 81% (n = 5,600); AID 652141; in the data active = inhibition above about 10%
# * hit, by the source's call; nt = not tested or not shown; + = active, no number. Rule as the data show it, unless noted: active = inhibition above about 27%; inactive = the rest.
SMILES,MazF activator,Mtb bLac sens,Mtb FBA inh,GDH-TPI counter-1,CCHF vOTU inh,Mtb FBA confirm,GDH-TPI counter-2
Clc1ccccc1Cn1ccc2ccc(-c3ccc4ccn(Cc5ccccc5Cl)c4c3)cc21,nt,nt,nt,nt,10,nt,nt
CCS(=O)(=O)Nc1c(C(=O)O)[nH]c2ccccc12,1,3,46*,-3,5,76*,63*
CCn1c(N)c(C(N)=O)sc1=S,-3,3,-1,12,6,nt,nt
CSc1ccc(C2NC(=O)c3ccccc3N2)cc1 (stereo not given),-3,0,48*,4,-68,23,16*
S=c1[nH]c(-c2ccccc2)cn1/N=C/c1ccc(Br)cc1,15,-5,33*,1,5,170*,126*
CC(=O)Nc1cccc(S(N)(=O)=O)c1C,-17,-4,0,5,1,nt,nt
O=C(OCc1cn(Cc2cccc(C(F)(F)F)c2)nn1)N1CCOCC1,nt,nt,nt,nt,-3,nt,nt
CN(C)CC1CC/C(=C\c2ccc(O)cc2)C1=O (stereo not given),13,nt,-8,12,11,nt,nt
COC1=C[C@H](C(=O)NCCOC(C)=O)[C@H](C)[C@@H](c2ccccc2)CC1=O,nt,nt,nt,nt,-3,nt,nt
COc1ccc(C(=O)NCCCN2CCOCC2)cc1,9,-7,2,7,-6,nt,nt
Cc1cccc(Cl)c1-n1nnnc1C1(C)CSCC(=O)N1Cc1ccc(F)cc1 (stereo not given),nt,nt,nt,nt,-3,nt,nt
CC(C)Cc1nc(NCCN2CCOCC2)c(C#N)c2c1COC(C)(C)C2,3,-9,4,13,5,nt,nt
O=C(Cc1n[nH]c(=O)[nH]c1=O)N/N=C/c1ccccc1,8,17,1,-5,-1,nt,nt
COc1ccc(-c2ccc(C(=O)C3CC3)cc2)cc1,3,10,60*,3,-11,52*,44*
C=CCn1c(C(C)C)nc2ccccc21,2,-6,-1,-1,-6,nt,nt
Cc1[nH]n2c(=O)c3c(nc2c1-c1cccc2ccccc12)CCC3,1,82,51*,8,-14,132*,96*
CCCC(=O)N1CCC[C@]2(CC[C@@H](CCC(C)=O)O2)C1,nt,nt,nt,nt,-6,nt,nt
COc1ccc(NC(=O)CC2C(=O)N(C)C(=S)N2Cc2ccc3c(c2)OCO3)cc1 (stereo not given),0,-10,80*,5,-1,39*,33*
CNc1ccccc1/C(O)=C(\C#N)C(=O)NCc1cccc2ccccc12,nt,nt,nt,nt,4,nt,nt
Cc1ccc(C=NNC(=O)C(=O)Nc2ccc(Cl)c([N+](=O)[O-])c2)cc1,nt,nt,-1,nt,-4,nt,nt
O=C(c1ccccc1Oc1ccccc1)N1CCC(Oc2cccnc2)CC1,nt,nt,nt,nt,-1,nt,nt
O=C(Cn1nnc(-c2ccncc2)n1)Nc1ccc(Cl)cc1,nt,nt,nt,nt,5,nt,nt
Fc1ccc(-n2c(-c3cccs3)nc3nc4ccccc4nc32)cc1,8,8,81*,4,-41,0,-4
COc1ccc2oc(-c3ccccc3)c(C(N)=O)c2c1,8,5,99*,21,-37,110*,88*
CCOc1ccccc1Oc1coc2cc(OC(=O)c3ccco3)ccc2c1=O,-14,5,32*,19,-33,29*,21*
O=c1cc(C=NNc2ccccc2)[nH]c(=O)[nH]1,3,nt,-4,22,9,nt,nt
CCOC(=O)C1CCN(S(=O)(=O)c2ccc3c4c(cccc24)C(=O)N3CC)CC1,-8,-5,43*,27,-37,49*,30*
COc1ccc2c(c1)c1ncn(CCN3CCCCC3)c(=O)c1n2C,5,9,100*,10,-48,107*,88*
CCOC(=O)NN1C(=O)c2ccccc2NC1c1ccc(OC)cc1 (stereo not given),5,5,40*,9,-43,140*,119*
CCCCOCCCNC(=O)C[C@@H]1C(=O)N(CCc2ccc(Cl)cc2)C2=CCCC[C@]21C(=O)OCC,nt,nt,nt,nt,19,nt,nt

# Compound activity: PubChem, several laboratories
